# High-throughput results deposited in PubChem BioAssay by several laboratories.
# In the library only some 27% were active in any assay of this set; here they are far more common.
# CYP2C9 act: increases human cytochrome P450 2C9 activity. P11712. recombinant CYP2C9, luciferin-H conversion, luminescence; stronger effect = higher value; factor 1 = untreated enzyme, 0 = blocked. activation factor at 5 µM. 96,000 compounds, 1.4% hits. AID 1024;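 active = activation factor of 2 or more for CYP2C9 at a 5 µM dose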
# CYP2C19 act: cytochrome P450 2C19 (human) activation | P33261 | 96,000 tested, under 10 active | recombinant CYP2C19, luciferin-H EGE luminescence; stronger effect = higher value; 0 = fully inhibited enzyme, 1 = untreated enzyme | activation factor at 5 µM;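 active = activation factor of at least 2 at 5 µM in the primary screen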
# Target sequence (P33261 whole entry, looked up): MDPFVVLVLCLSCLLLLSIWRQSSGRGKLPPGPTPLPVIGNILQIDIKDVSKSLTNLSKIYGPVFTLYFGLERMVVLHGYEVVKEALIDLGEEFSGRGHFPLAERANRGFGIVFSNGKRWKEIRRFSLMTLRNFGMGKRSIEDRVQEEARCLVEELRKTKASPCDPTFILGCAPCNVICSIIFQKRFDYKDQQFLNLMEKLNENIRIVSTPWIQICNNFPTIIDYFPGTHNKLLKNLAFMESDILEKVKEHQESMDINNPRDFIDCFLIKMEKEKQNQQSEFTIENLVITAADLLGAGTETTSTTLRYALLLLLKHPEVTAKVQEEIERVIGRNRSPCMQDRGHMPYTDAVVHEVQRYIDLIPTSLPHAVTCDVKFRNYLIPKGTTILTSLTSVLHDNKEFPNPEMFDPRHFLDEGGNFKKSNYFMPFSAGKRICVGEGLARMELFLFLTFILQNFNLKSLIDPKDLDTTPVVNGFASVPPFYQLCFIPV
# CYP2C19 inhib: blocks human cytochrome P450 2C19. P33261. CYP2C19 Supersomes, luciferin-H EGE luminescence, 30 min. inhibition, % at 5 µM. 96,000 compounds, 21% hits;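 active = CYP2C19 inhibition above a set limit at 5 µM in the primary screen, cut at about 50% in these data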
# CYP2C9 inh: inhibitors of human CYP2C9; CYP2C9 Supersomes, luciferin-H conversion, luminescence; inhibition, % at 5 µM; 96,000 compounds, 20% hits; AID 777;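 active = blocking of liver enzyme CYP2C9 beyond about 50% at 5 µM, limit read from the data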
# EphB4 ephrin blk: blocks human EphB4 binding to ephrin-B2; P54760; EphB4 LBD / TNYL-RAW-Alexa532 peptide, fluorescence polarization; inhibition, % at 7 µM; 97,000 compounds, 0.15% hits;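 active = inhibition above the screen-wide mean inhibition plus 3 SD, cut at about 15% in these data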
# A number is an active result; 0 = inactive; - = no result given.
SMILES,CYP2C9 act,CYP2C19 act,CYP2C19 inhib,CYP2C9 inh,EphB4 ephrin blk
O=c1[nH]c(=S)n(Cc2ccco2)c(O)c1C=NCc1cccs1,0,0,0,59,0
CCOP(=S)(OCC)SCC(=O)NC(C(=O)O)C(C)C (configuration not stated),0,0,0,92,0
CCOC(=O)N1CCN(C(C)C(=O)c2c[nH]c3ccccc23)CC1 (configuration not stated),0,0,92,84,0
O[C@H]1C2CCC1C(N1CCCCC1)CC2 (some centres not stated),0,0,0,0,0
COC(=O)c1ccc(COc2cc(C)cc3oc(=O)c4c(c23)CCCC4)o1,0,0,79,98,0
CCOP(=O)(OCC)C(C)(C)NC(=O)C(Cl)(Cl)Cl,0,0,0,0,0
Cc1nc2cc(-c3ccccc3)nn2c(C)c1CCC(=O)N1CCC2(CC1)OCCO2,0,0,0,0,-
COc1ccccc1/C=C1/C(=N/O)C2CCN1CC2,0,0,91,0,-
Cc1nn(Cc2ccccc2)c(C)c1C(=O)OCC(=O)NCc1ccco1,0,0,60,70,0
CN1C(=O)C(Cc2ccsc2)C(=O)N(C)C1=O,0,0,0,0,0
CC1(C)CN=C(NCc2ccccc2Cl)S1,0,0,65,0,0
Cc1ccc(Cc2c(C)nc3nc(SCC(=O)N4CCC5(CC4)OCCO5)nn3c2C)cc1,0,0,52,65,0
CC(=NCCCN1CCCCC1)c1c(O)n(Cc2ccccc2)c(=O)[nH]c1=O,0,0,0,59,0
Cc1cc(OCC(=O)Nc2cc(C)nn2-c2ccccn2)c2c3c(c(=O)oc2c1)CCC3,0,0,0,0,-
O=C(Cn1cc(C(=O)c2ccccc2)c2ccccc21)NCc1ccco1,0,0,82,82,0
CCn1ncc(/C=C2/CC3C4CC=C5CC(O)CCC5(C)C4CCC3(C)C2=O)c1C (configuration not stated),-,-,-,-,0
Cn1c(O)c(C(=O)c2ccccc2F)c(=O)n(C)c1=O,0,0,0,0,0
O=C(c1ccccc1)c1cn(CC(=O)N2CCCc3ccccc32)c2ccccc12,0,0,0,74,0
C1=C(CCNCc2ccccc2)CCCC1,0,0,70,0,0
CCS(=O)(=O)N1CCCC(C(=O)N2CCC3(CC2)OCCO3)C1 (configuration not stated),0,0,58,0,0
[O-][n+]1onc2c1CCC1N(O)CCC21O (configuration not stated),0,0,0,0,0
Oc1ccc(CC2CC3CCN2CC3)cc1O (configuration not stated),0,0,0,0,0
CC(C(=O)N1CCC2(CC1)OCCO2)C1Sc2ccccc2NC1=O (configuration not stated),0,0,95,0,0
Oc1cccc(/C=N/NP(=S)(c2ccccc2)c2ccccc2)c1,0,0,94,99,0
CN1CCN(c2nccc3c2ncn3C)CC1,0,0,0,0,0
SMILES,CYP2C9 act,CYP2C19 act,CYP2C19 inhib,CYP2C9 inh,EphB4 ephrin blk
O=C1C2CCN(CC2)C1Cc1ccccc1O (configuration not stated),0,0,0,0,0
COc1ccccc1CC1/C(=N/O)C2CCN1CC2 (configuration not stated),0,0,0,0,0
O/N=C/c1c[nH]c2ccccc12,0,0,0,0,0
CCC(C(=O)N1CCC2(CC1)OCCO2)c1ccccc1 (configuration not stated),-,-,-,-,0
CCC(C)(C)n1nnnc1C(c1cccs1)N1CC=C(c2ccc(F)cc2)CC1 (configuration not stated),0,0,56,79,0
C=Cn1ccnc1P(=S)(c1ccn(C)c1)c1nccn1C=C,0,0,0,0,0
CCN1CC=C(c2c[nH]c3ccccc23)CC1,0,0,0,0,0
CC(=Nc1c(C)n(C)n(-c2ccccc2)c1=O)c1c(O)n(Cc2ccccc2)c(=O)[nH]c1=O,0,0,0,0,0
O=C(COc1ccc(Cl)cc1Cl)N1CCN(C/C=C/c2ccccc2)CC1,0,0,0,56,0
CCN1CCN(c2nc3c(c(=O)[nH]2)CCCC3)CC1,0,0,0,0,0
Cc1cc(NC(=O)COC(=O)c2c(C)nn(Cc3ccccc3)c2C)no1,0,0,0,65,0
CC(C)c1cccc(C(C)C)c1OCCn1ccnc1,0,0,99,78,0
CC1CCCN(CC(=O)N2CCCc3ccccc32)C1 (configuration not stated),-,-,-,-,0
Cc1cc(OCC(=O)O)c2c3c(c(=O)oc2c1)CCCC3,0,0,0,0,0
